The values that follow come from PubChem BioAssay AID651692 (Broad Institute, 2012).

Each structure is given as a SMILES string. Potency and affinity values are given separately. Values without a mark were called inactive.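 How the source made its calls: active means fitted half-maximal concentration for loss of cell signal no higher than twice the top valid tested concentration; inconclusive means flat curve at 30 to 70% inhibition, or poor fit; inactive means flat within 30%, signal rise, or potency above limit.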

A short description of this assay: cytotoxicity toward MDA-MB-231 breast cancer cells – cell-based, CellTiter-Glo luminescence, cherry-pick, cytotoxicity control for RAD54 inhibitor project, dose response (AID 651692).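 Further: 0% = median of sample compound wells and -100% = staurosporine control wells; more negative values mean stronger loss of viable cell signal.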 Particulars: MDA-MB-231 viability, 24 h; series mostly up to 26 µM; activity change, negative = growth inhibition: at the top concentration.
`CCOC(=O)c1cnc2c(CC)cccc2c1NCCCN1CCOCC1`: the “activity change, negative = growth inhibition” value was 2.46%. On to `COc1ccc(CCNC(=O)c2cc3c(=O)n4ccccc4nc3n(CCCN3CCOCC3)c2=N)cc1OC`, for which the “activity change, negative = growth inhibition” value was 7.19%.

Consider `CCN(CC)CC(=O)Nc1cc(N(C)C)nc2ccccc12`, for which the “activity change, negative = growth inhibition” value is 9.38%.

In the case of `CN1CCN(c2nc(-c3cccc([N+](=O)[O-])c3)nc3ccccc23)CC1`, the “activity change, negative = growth inhibition” value is -12.8%.

Take `CN(C)CCNC(=O)c1cccc(-c2cnc3c(NC=O)cc(-c4cccc(F)c4)cn23)c1`: the “activity change, negative = growth inhibition” value was -5.96%. The same measure for `Cc1cc(NCCCN(C)C)n2c(nc3ccccc32)c1C#N`: 6.97%; for `CCOC(=O)c1cnc2c(Cl)cccc2c1NCCCN1CCOCC1`: 8.64%; for `COc1ccc2c(c1)c1ncn(CCN3CCCCC3)c(=O)c1n2C`: 3.69%. Regarding `CCOc1ccc2[nH]c3c(NCCN(C)C)ncnc3c2c1`, the “activity change, negative = growth inhibition” value is -4.38%. The same measure for `c1ccc2c(c1)oc1c(Nc3ccc(CN4CCOCC4)cc3)ncnc12`: 2.94%. As for `CN1CCCN(c2cc(-c3ccc4ccccc4c3)nc3ccnn23)CC1`, the “activity change, negative = growth inhibition” value is -8.54%. Turning to `Cc1ccc2oc(=O)c3cc(C(=O)NCCCN4CCN(C)CC4)sc3c2c1`, the “activity change, negative = growth inhibition” value was 6.21%. The value for `CN(C)CCNc1ncnc2sc(-c3ccccc3)cc12` was -2.01%; that for `CCN(CC)CCN1CCN(c2cncc(-c3cccc(N)c3)n2)CC1` was 3.21%; that for `CN1CCCC1CCNc1ccc2c(=O)c3ccccc3oc2c1` (stereo not given) was 6.49%.

As for `CC1CCCCC1NC(=O)C1Cc2ccccc2CN1S(C)(=O)=O` (stereo not given), the “activity change, negative = growth inhibition” value is 1.52%. In the case of `CN1CCc2[nH]c3ccc(C(=O)NN)cc3c2C1`, the “activity change, negative = growth inhibition” value is -1.61%. For the compound `Cc1ccc2nc(C)cc(Nc3ccc4c(c3)OCCO4)c2c1`, the “activity change, negative = growth inhibition” value was -16.2%. The value for `Cc1[nH]ccc2cc3nc4ccccc4c3cc12` was -23.1%; that for `Cc1nc2nc(C)c(C)nc2nc1C` was 4.2%.
